CSC inhib – cancer stem cell inhibition. AID 2717. 1.1% of 300,000 active. cancer stem cell-like cells viability, luminescence. inhibition, % at 7.5 µM; in the data active = inhibition above about 75%; inconclusive = no clear call, values can overlap the other calls; tested in HMLE shEcad cells
Mdm2 MdmX PPI – human Mdm2/MdmX binding inhibition; O15151+Q00987; SaOS-2 split-luciferase Mdm2/MdmX complementation, luminescence; inhibition, % at 8 µM; 3% of 330,000 active; AID 485346;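 active = inhibition of at least 50% at 8 µM in the primary screen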
Target sequence (O15151 whole entry, looked up): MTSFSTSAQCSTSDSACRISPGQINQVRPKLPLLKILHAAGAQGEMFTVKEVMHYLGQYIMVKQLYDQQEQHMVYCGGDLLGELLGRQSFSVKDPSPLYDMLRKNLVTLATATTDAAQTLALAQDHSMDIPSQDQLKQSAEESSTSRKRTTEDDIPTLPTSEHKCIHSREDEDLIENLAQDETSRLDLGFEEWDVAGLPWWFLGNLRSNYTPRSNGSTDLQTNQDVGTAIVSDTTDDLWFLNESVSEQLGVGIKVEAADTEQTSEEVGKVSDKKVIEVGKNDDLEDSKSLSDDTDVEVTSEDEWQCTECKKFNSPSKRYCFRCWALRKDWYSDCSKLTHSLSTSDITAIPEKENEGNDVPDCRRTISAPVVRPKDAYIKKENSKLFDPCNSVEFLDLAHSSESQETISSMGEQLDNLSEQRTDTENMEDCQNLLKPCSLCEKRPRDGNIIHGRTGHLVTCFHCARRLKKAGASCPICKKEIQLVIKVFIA
Target sequence (Q00987 whole entry, looked up): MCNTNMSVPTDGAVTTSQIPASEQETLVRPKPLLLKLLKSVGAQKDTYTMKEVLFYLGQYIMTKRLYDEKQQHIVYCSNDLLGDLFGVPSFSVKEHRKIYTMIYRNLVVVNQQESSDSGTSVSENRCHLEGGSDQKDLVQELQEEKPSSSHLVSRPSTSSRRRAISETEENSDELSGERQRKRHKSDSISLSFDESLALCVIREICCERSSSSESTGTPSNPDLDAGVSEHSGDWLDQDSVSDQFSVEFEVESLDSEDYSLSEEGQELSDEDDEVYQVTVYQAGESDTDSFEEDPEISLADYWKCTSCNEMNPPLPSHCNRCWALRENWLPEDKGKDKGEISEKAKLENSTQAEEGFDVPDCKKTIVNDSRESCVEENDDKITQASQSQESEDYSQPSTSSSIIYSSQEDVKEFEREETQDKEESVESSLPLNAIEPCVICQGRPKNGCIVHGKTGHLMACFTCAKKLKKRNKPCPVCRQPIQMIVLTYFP
aSyn 5UTR inh – 5' untranslated region of α-synuclein, MLPCN primary screen. alpha-synuclein 5'UTR reporter, inhibitor activity. inhibition, % (tested at 7.5 µM). 0.82% of 300,000 active. AID 1813; in the data active = inhibition above about 60%; inconclusive = no clear call, values can overlap the other calls;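 note: H4 neuroglioblastoma cells stably carrying SNCA 5'UTR luciferase fusion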
Beta apoptosis – beta cell apoptosis inhibition; INS-1E cytokine-induced death, ATP luminescence, 48 h; percent of positive-control rescue, neutral wells zero; protection from apoptosis, % (no concentration beside the values); 0.8% of 300,000 active;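 active = Every replicate reaches about 75%, or at least half do and their mean reaches it too, limit read from the data; inconclusive = At least half of replicates reach the limit but their mean does not; inactive = Under half of replicates reach the limit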;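 note: higher means more ATP so stronger rescue from cytokine killing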
Bfl-1 A1 inh – inhibitors of the anti-apoptotic protein A1, read as caspase activation; MEF A1-2A-BIM cells, Caspase-Glo 3/7 luminescence, 3 h; percent of clofoctol response, vehicle zero; caspase activation, % (no concentration beside the values); 0.066% of 330,000 active; AID 2462;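 active = over half of replicate activation scores above 10%, or exactly half above 10 with the replicate mean above 10; inconclusive = replicate mean below 10 yet half the replicates above 10; inactive = over half of replicates below 10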
Mdm2 MdmX conf – confirmation of human Mdm2/MdmX interaction inhibitors | shares compounds with Mdm2 MdmX PPI | Mdm2-MdmX binding, luminescent assay | inhibition, % at 8 µM | 55% of 10,000 active | AID 489028; in the data active = inhibition above about 40%
FLuc counter – inhibits full-length luciferase, flagging false Mdm2/MdmX hits; shares compounds with Mdm2 MdmX PPI; AID 504607; 77% of 6,200 active; inhibition, % at 8 µM; SaOS-2 full-length luciferase counterscreen, luminescence;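 active = mean inhibition at 8 µM reaching about 37%, which flags the compound as non-specific, limit read from the data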;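 note: p53-null SaOS-2 cells with luciferase driven by a doxycycline-inducible promoter; compound on cells about two nights before reading with doxycycline added after day one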
Numbers stand for hits; n = inactive; u = inconclusive; x = not tested or not shown. Shown are actives, neighbours in structure and some others; about 4.1% of the full set was active somewhere.

SMILES	CSC inhib	Mdm2 MdmX PPI	aSyn 5UTR inh	Beta apoptosis	Bfl-1 A1 inh	Mdm2 MdmX conf	FLuc counter
CN(NC(=O)c1ccc(Cl)cc1)c1nc(-c2ccccc2)nnc1C(F)(F)F	n	n	n	n	n	x	x
COc1ccc(OC)c(/C=C/C(=O)N2CCN(S(=O)(=O)c3ccc(C)cc3C)CC2)c1	x	n	x	x	x	x	x
CCN(C[C@H]1N[C@@](Cc2ccccc2)(C(=O)OC)[C@H]2C(=O)N(Cc3ccccc3)C(=O)[C@@H]12)C(=O)Nc1ccc(C(F)(F)F)cc1	n	85.2	x	n	n	40.0	58.0
CCOC(=O)N1CCC(NC(=O)c2cnn3c(C(F)(F)F)cc(-c4cccc(OC)c4)nc23)CC1	x	61	n	x	n	n	x
C/C(=N/OC(=O)c1c(-c2ccccc2Cl)noc1C)c1cnccn1	n	n	n	n	n	x	x
CCN(CC)c1ccc(S(=O)(=O)N2CCOCC2)cc1NC(=O)CSc1ccccc1	n	n	n	n	n	x	x
CCOc1ccc(C(=O)Nc2sc3c(c2C(=O)OC)CC(C)(C)NC3(C)C)cc1	n	78	n	n	n	48	60
O=C(Nc1ccc2nc3n(c(=O)c2c1)CCCCC3)c1ccccc1[N+](=O)[O-]	n	n	n	n	n	x	x
CC(=O)c1ccc(NC(=O)Nc2ccc([N+](=O)[O-])cc2)cc1	n	n	n	n	n	x	x
Cc1ccc2nc(-c3ccccc3)cc(C(=O)N3CCN(S(=O)(=O)c4c(C)noc4C)CC3)c2c1	x	n	x	n	n	x	x
CNc1ccccc1C(=O)OC(C)C(=O)Nc1ccc(Cl)cn1 (stereo not given)	n	91	n	x	n	83	113
COc1ccc(-c2cccc(NC(=O)c3cccs3)c2)nn1	n	n	n	n	n	x	x
Cc1ccc(NC(=O)Cn2nnc(C(=O)NCc3ccc(Cl)cc3)c2N)cc1F	n	n	n	n	n	x	x
CCOC(=O)[C@H]1[C@H]2COc3ccccc3[C@@H]2N2C(=O)CNC(=O)[C@@]12C	n	n	x	n	n	x	x
CC[C@]12c3[nH]c4ccc(Cl)cc4c3CCN1C(=O)[C@@H](CC(=O)NC/C=C(\C)CCC=C(C)C)C[C@@H]2C(=O)N1CCN(C(=O)C2CC2)CC1	x	70	x	x	x	n	71
CC(=O)c1ccc(-n2ccc(=O)cc2)cc1	n	n	n	n	n	x	x
CCc1nc(Nc2cccc(F)c2)c2oc3ccccc3c2n1	n	n	n	n	n	x	x
Cc1ccc(NC(=O)C2CCCC2)cc1Cl	x	n	n	x	n	x	x
COc1cc(OC)cc(C(=O)NNC(=O)CCc2nc3ccccc3c(=O)[nH]2)c1	x	n	x	n	n	x	x
COc1ccccc1-c1cc(C(F)(F)F)nc(S(C)(=O)=O)n1	85.4	97.1	n	n	n	79.2	53.2
O=C(NCCCn1ccnc1)c1ccc(S(=O)(=O)N2CCCCCC2)cc1	n	n	n	n	n	x	x
CCN(CC)Cc1c(O)ccc2c([N+](=O)[O-])c(C)n(-c3ccc(OC)cc3)c12	n	71	n	n	n	82	51
O=C(Nc1cccc(Cl)c1)Nc1nccs1	n	n	n	n	n	x	x
COc1ccc(C(C)NCCC(c2ccc(OC(C)C)cc2)c2ccccc2OC)cc1 (stereo not given)	104	99	93	82	n	69	56
Cc1ccnc(NC(=O)c2ccccc2NC(=O)c2ccc(Cl)cc2Cl)c1	n	64	69	x	n	57	66
SMILES	CSC inhib	Mdm2 MdmX PPI	aSyn 5UTR inh	Beta apoptosis	Bfl-1 A1 inh	Mdm2 MdmX conf	FLuc counter
Cc1cc2c(c(C)c1Br)C(c1ccc3c(c1)OCO3)CC(=O)O2 (stereo not given)	x	n	x	x	x	x	x
COc1ccc(-c2ccc3c(=O)cc(-c4ccsc4)oc3c2)cn1	n	79	x	n	n	n	x
C#CCOCCOCCOCCNc1nc(N2CCN(C(=O)CCCCCCCCCCNC(=O)Cn3cc(CCCCCN)nn3)CC2)nc(N2CCN(C(=O)CCCCCCCCCCNC(=O)[C@H]([C@@H](C)CC)n3cc(CCCCCN)nn3)CC2)n1	n	100.3	x	n	u	n	x
Cc1nc2cc(-c3ccccc3)sc2c(=O)n1N	n	62.3	110.7	u	n	55.6	n
Cc1cc(NC(=O)c2ccc(Br)o2)ccc1NC(=O)c1ccco1	n	n	n	n	n	x	x
CCN1CCc2c(sc(NC(=O)c3cc4ccccc4cc3OC)c2C(N)=O)C1	n	100.4	n	n	n	n	x
O=C(Nc1cccnc1)Nc1cc(Cl)cc(Cl)c1	n	50.2	n	n	n	n	x
COc1ccc(-c2cc(C(F)F)n3ncc(C(=O)N4CCc5ccccc54)c3n2)cc1	n	67	u	n	n	56	73
CCCSc1nsc(NC(=O)CC)n1	n	n	n	x	n	x	x
CCCCN(C(=O)Cc1ccc(S(=O)(=O)N2CCOCC2)s1)c1c(N)n(CC(C)C)c(=O)[nH]c1=O	x	n	x	x	x	x	x
Cc1ccc(C(=O)N2C(CC(=O)Nc3ccc(Cl)cc3)C(=O)NC3CCCCC32)cc1 (stereo not given)	n	54	n	n	n	55	n
CCC(=O)Nc1ccc(/C(C)=N\NC(=O)c2ccc(C)s2)cc1	x	n	n	n	n	x	x
COc1ccc(-c2c(-c3cc(OC)c(OC)c(OC)c3)noc2C)cn1	x	54	76	n	n	55	74
CCN1C(=O)[C@H]2[C@H]3CN=C(SCc4ccc(Cl)cc4)N3[C@@](Cc3ccccc3)(C(=O)OC)[C@H]2C1=O	x	n	x	x	x	x	x
COc1ccc(C(C)=O)cc1CSc1nnc(-c2ccncc2)n1C	n	n	n	n	n	x	x
COc1cc(C(=O)O/N=C2\C=CC(=O)C=C2C)cc(OC)c1OC	n	n	n	n	n	x	x
CN(C)C/C=C/C(=O)Nc1cccc(-c2c[nH]c3ncnc(Oc4ccc(NC(=O)CC(=O)Nc5ccc(F)cc5)cc4F)c23)c1	x	68	x	n	n	n	x
CSc1ccc(/C=C/c2ccc3cccc(O)c3n2)cc1	n	n	n	n	n	x	x
COc1ccc(C(=O)Oc2ccc(N(C)S(=O)(=O)c3ccccc3)cc2)cc1[N+](=O)[O-]	n	n	n	n	n	x	x
O=C(NCc1cccnc1)/C(=C\c1ccc(-c2ccc(Br)cc2)o1)S(=O)(=O)c1ccccc1	n	96	n	107	n	99	51
COc1ccc(-c2nn3c(C4CCCCC4)nnc3s2)cc1OC	x	n	n	n	x	x	x
CSC1=NC(C(Cl)(Cl)Cl)N=C(c2ccc(C)cc2)N1 (stereo not given)	n	72	118	n	n	70	67
O=C(O)c1nn(CCOc2c(Cl)cccc2Cl)c(=O)c2ccccc12	n	69	n	n	n	54	44
CCCC(C(=O)Nc1ccc2c(C)cc(=O)oc2c1)c1ccccc1 (stereo not given)	n	n	n	n	n	x	x
Cc1ccc(N=N/C(=C\O)C(=O)c2ccncc2)cc1	n	n	n	n	n	x	x
CC(C)C(=O)C1=Cc2cc([N+](=O)[O-])ccc2OC1N1CCOCC1 (stereo not given)	n	n	n	n	n	x	x
CCCOCc1ccc(O)c2ncccc12	n	75	n	107	n	56	n
Cc1ccnc(NC(=O)c2ccc(OCc3c(C)noc3C)cc2)c1	x	n	x	x	x	x	x
Cc1ccc(C(=O)N/C(=C\c2cccc([N+](=O)[O-])c2)C(=O)NC(Cc2ccccc2)C(=O)O)cc1 (stereo not given)	n	n	n	x	n	x	x
